A selection: hits, their analogues and other compounds. The true share with any hit is near 2.7%.
IP6K1 inhibitor: blocks human inositol hexakisphosphate kinase 1; Q92551; IP6K1 kinase, ADP-Glo luminescence, 2 h; active compounds read low; activity change, % (series mostly up to about 58 µM); hit rate 0.81% among 140,000; AID 1645851; in the data active = activity change below about -25%; also: % is scaled to controls: 0 for no effect and ±100 for the full control effect
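ADP-Glo luminescence measures ADP made by human IP6K1 during a 2 h RT reaction with ATP/IP6 (mix at 1.3 mM/130 uM); top library doses 57.5 and 19.1 uM final.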
KDM5B inhibitor: KDM5B demethylase inhibition | Q9UGL1 | KDM5B demethylase, FDH-coupled NADH fluorescence (FDH is formaldehyde dehydrogenase) | Potency, µM (doses to about 57.7 µM), hits mostly inhibitors | hit rate 2.6% among 220,000; active = well fitted inhibition curve with a large enough effect; inconclusive = small, poorly fitted or top-dose-only effect; inactive = no such curve, though single readings can be large or run the other way; also: potency is read from the fitted curve at half-maximal effect; 0% is about no effect; nearly all actives have a fitted effect of over 70% in size
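KDM5BΔAP (200 nM final) in 50 mM HEPES pH 7.5, 0.01% Tween-20 was preincubated 10 min at RT with compound over a concentration range. Substrate mix (H3K4me3 12.5 µM, α-KG 25 µM, Fe²⁺, ascorbate, NAD⁺, FDH) was added, and NADH fluorescence change over 30 min gave dose-response curves.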
Numbers without * were called inactive; i = inactive; ? = inconclusive; nt = no result shown.

SMILES	IP6K1 inhibitor	KDM5B inhibitor
COCc1nc2nc(-c3ccccc3)c(-c3ccc(N4CCN(C)CC4)nc3)cc2n1C	3	35µM*
Cc1noc(C)c1-c1cnc(Nc2cc(F)cc(N3CCOCC3)c2)c2c1CCO2	-10	?
COc1ccc(CCn2c(SCc3ccccc3)nc3c2c(=O)n(C)c(=O)n3C)cc1	nt	i
O=C(Cc1cccc(Cl)c1)NC1CCN(c2nc3ncccc3o2)CC1	-13	?
O=C(CCc1ncc(-c2ccc(F)cc2)o1)Nc1ccncc1	nt	i
CCn1ccnc1CN1CCCC12CCN(c1ccc(C(F)(F)F)cn1)CC2	13	20µM*
O=[S+]([O-])(NC1CCN(c2ccc3nnc(-c4ccccc4)n3n2)CC1)c1ccccc1	-20	nt
CNC(=O)c1nn(CN2CCN(Cc3cccc(C)c3)CC2)c(=O)c2ccccc12	nt	i
CN1CCN(c2cc(=O)c3ccnc(NCc4ccccc4)c3o2)CC1	-15	40µM*
O=C(NC1CCN(c2cc(-c3cccs3)[nH]n2)CC1)c1ccc(F)c(F)c1	16	i
c1cncc(-c2nc(NCc3ccncc3)c3ccccc3n2)c1	nt	i
COc1cccc(-c2ccc(C(=O)N3CCC(NC(=O)c4ccccc4Cl)CC3)cc2)c1	-15	nt
O=C(c1cc(-c2cccs2)[nH]n1)N1CCc2c(nc3cc(-c4ccccc4)[nH]n3c2=O)C1	37	32µM*
Cc1c(-c2ccccc2F)[nH]c2ccc(CNC(=O)C3CCNC3)cc12 (configuration not stated)	-9	28µM*
Cc1nn(C)c(C)c1-c1ccnc(NCC2CC(=O)N(C3CCCC3)C2)n1 (configuration not stated)	1	25µM*
CCN1CC(c2ccccc2)CC2(CCN(c3cc(N)ncn3)CC2)C1 (configuration not stated)	8	i
COc1ccc(-c2ccnc(N[C@H]3CO[C@H]4[C@@H]3OC[C@H]4OC(=O)Nc3ccc(C(C)=O)cc3)n2)cc1	-12	i
COc1ccc(NC(=O)C2(C)CCCc3cnc(Nc4cccnc4)nc32)cc1 (configuration not stated)	-1	i
Cc1noc(-c2ccccc2Cl)c1C(=O)NCCC(c1ccccc1)c1ccccc1	4	?
CCOCCNc1ncnc2c1CN(C1CCCNC1)C(=O)CN2C (configuration not stated)	2	?
O=C(c1ccccc1F)N(Cc1cccc2[nH]ccc12)C1CC1	nt	i
COc1ccc(CN2CCNC(=O)C2CC(=O)NCc2ccco2)c(F)c1 (configuration not stated)	4	10µM*
COc1ccc2c(c1)O[C@H]1[C@H](CO)CN([S+](=O)([O-])c3cccs3)[C@@H]21	6	nt
Cc1[nH]c2ccc(C(=O)N[C@H]3CCOC[C@H]3C3CCOCC3)cc2c1C	15	i
CCn1c(C2CCN(C(=O)c3cc(F)cc(F)c3)CC2)nn(C)c1=O	-12	i
SMILES	IP6K1 inhibitor	KDM5B inhibitor
O=C(Nc1nn(-c2cccc(F)c2)c2cccc(N3CCOC3=O)c12)C1CCC1	6	28µM*
Cc1ccc(C(=O)Nc2ccc3nc(SCc4ccc(Br)cc4)sc3c2)cc1	nt	i
CCn1cc(CN2CCN(C(=O)c3cccs3)CC2)ccc1=O	-2	11µM*
Cc1ccc(C2=NC3(CCN(C(=O)c4cccc5[nH]ccc45)CC3)ON2)cc1	-3	32µM*
COc1ccc(C(=O)N[C@@H]2CN(Cc3ccccn3)C[C@H]2CN(C)C)cc1F	22	i
Cn1ccnc1CN1CCN(c2nccc(-c3cccnc3)n2)CC1	-1	i
Cc1ccc(-c2cc3c(=O)n(CCNC(=O)c4cnccn4)ccn3n2)cc1C	0	22µM*
NS(=O)(=O)c1ccc(CNc2nccc(-c3cccnc3)n2)cc1	-6	32µM*
COc1ccc(OC)c(C(C)NC(=O)CCc2cccs2)c1 (configuration not stated)	nt	i
CCOC(=O)C1(Cc2ccccc2F)CCCN(C(=O)c2ccc(-n3ccnc3)cc2)C1 (configuration not stated)	9	i
COCC(=O)Nc1ccc(-c2noc([C@@H]3CCCN3Cc3cc4ccccc4o3)n2)cn1	19	32µM*
Cc1cc(F)ccc1S(=O)(=O)Nc1ccccc1-c1n[nH]c(C2CC2)n1	nt	i
Fc1cccc(NC(=S)NCc2ccccc2)c1	nt	i
COc1ccccc1C(=O)NC1CCN(c2ccc3nnc(C4CC4)n3n2)CC1	-8	nt
COc1ccc(-c2[nH]ncc2CNC(=O)C2NCCc3[nH]cnc32)cc1 (configuration not stated)	16	?
O=[S+]([O-])(c1ccccc1)N1CCNc2cnc(Nc3cccc(F)c3)nc2C1	-11	?
O=C(NCC1CCCO1)c1noc(-c2ccc[nH]c2=O)n1 (configuration not stated)	2	28µM*
COc1ccccc1-c1[nH]nc2ncc(-c3ccccc3F)nc12	32	35µM*
Cc1ccccc1CC(=O)NC(C)C1CCCO1 (configuration not stated)	nt	i
COc1ccc(S(=O)(=O)N(CC(=O)NC2CCCCCC2)c2ccc(C)cc2)cc1OC	nt	i
CC(=O)NCc1nnc2n1C(C(=O)NCC1CCCCC1)CC2 (configuration not stated)	2	nt
Cc1ccc([S+](=O)([O-])N2CCCN(c3ccc4nnc(C5CC5)n4n3)CC2)cc1	6	nt
COCC(=O)N[C@H]1CO[C@H]2[C@@H]1OC[C@@H]2Nc1nccc(-c2cccc(F)c2)n1	-5	35µM*
C[C@@H]1CN(C(=O)c2ccc3c(c2)NC(C)(COCC2CC2)CO3)C[C@H](C)O1 (some centres not stated)	5	i
COc1ccc(-c2nc(C3CC3)nc3c2CCN(Cc2cccn2C)CC3)cc1	2	50µM*
SMILES	IP6K1 inhibitor	KDM5B inhibitor
O=C(NC1CCN(Cc2cccc(-c3ccc(F)c(F)c3)c2)CC1)c1ccc(Cl)nc1	32	nt
COCCNC(=O)c1nc(-c2ccccc2OC)c2cnccn12	0	32µM*
O=C(c1ccc(S(=O)(=O)N2CCOCC2)cc1)N(c1ccc(Cl)cc1)C1C=CS(=O)(=O)C1 (configuration not stated)	nt	i
COc1ccc(C(=O)Nc2ccc(-c3noc([C@@H]4CCCN4Cc4ccncc4)n3)cn2)cc1	-11	?
O=[N+]([O-])c1cc(/C=N/Nc2ccc(S(=O)(=O)Nc3ccc(Cl)cc3)cc2[N+](=O)[O-])ccc1Cl	nt	i
COCCN1CCN(C[C@@H]2C=C(C)[C@H](Cc3nnc(-c4ccc(N(C)C)cc4)o3)C[C@H]2C(C)C)CC1	3	?
COc1cc(F)ccc1-c1ccc2c(n1)c(=O)ncn2Cc1ccccc1	-6	35µM*
CCOc1ccc(-c2cc3c(=O)n(CCNC(=O)Cc4cccs4)ccn3n2)cc1	-9	32µM*
CCC(C(=O)NCc1nnc2c(-c3nc(C4CC4)no3)cccn12)c1ccccc1 (configuration not stated)	3	32µM*
COc1cccc(Cn2c(=O)c3ccnn3c3ccc(C(=O)O)cc32)c1	2	?
COc1ncccc1-c1cnc2[nH]cc(CC(=O)Nc3cccc(Cl)c3)c2c1	28	32µM*
CNC(=O)c1cccc(-c2cnc(Nc3cccnc3OC)c3c2CCO3)c1	-5	35µM*
COc1ccc(S(=O)(=O)N(C)C)cc1NC(=O)c1n[nH]c(=O)c2ccccc12	nt	i
COc1ccc(-c2ccc3c(n2)CN(Cc2ccccc2F)C(=O)CO3)cc1OC	-8	?
COc1ccc(C(=O)N2CCC[C@H]2c2nc(-c3ccc(OC)c(OC)c3)no2)c(C)c1	4	28µM*
COc1ccccc1Nc1ccnc(N2CCCC(C(=O)NC3CCCC3)C2)n1 (configuration not stated)	19	nt
O=C(c1cc(C2CC2)nc2onc(C3CCNC3)c12)N1CCCCC1 (configuration not stated)	-5	?
Cn1ncc2c(C(=O)NCCCNC(=O)OC(C)(C)C)cc(-c3ccccc3F)nc21	13	nt

Source: PubChem
